Percent Effect data for 51 compounds are collected here from ChEMBL document CHEMBL3988442, “University of Dundee, Small-Polar-MMV Screening Library” (2021).

In experiment [1] the target is T1, Aspartate--tRNA(Asp/Asn) ligase (Mycobacterium tuberculosis (strain ATCC 25618 / H37Rv)) (UniProt P9WFW3). Further: in the data most compounds retested in dose-response had high values.
T1 sequence (whole entry): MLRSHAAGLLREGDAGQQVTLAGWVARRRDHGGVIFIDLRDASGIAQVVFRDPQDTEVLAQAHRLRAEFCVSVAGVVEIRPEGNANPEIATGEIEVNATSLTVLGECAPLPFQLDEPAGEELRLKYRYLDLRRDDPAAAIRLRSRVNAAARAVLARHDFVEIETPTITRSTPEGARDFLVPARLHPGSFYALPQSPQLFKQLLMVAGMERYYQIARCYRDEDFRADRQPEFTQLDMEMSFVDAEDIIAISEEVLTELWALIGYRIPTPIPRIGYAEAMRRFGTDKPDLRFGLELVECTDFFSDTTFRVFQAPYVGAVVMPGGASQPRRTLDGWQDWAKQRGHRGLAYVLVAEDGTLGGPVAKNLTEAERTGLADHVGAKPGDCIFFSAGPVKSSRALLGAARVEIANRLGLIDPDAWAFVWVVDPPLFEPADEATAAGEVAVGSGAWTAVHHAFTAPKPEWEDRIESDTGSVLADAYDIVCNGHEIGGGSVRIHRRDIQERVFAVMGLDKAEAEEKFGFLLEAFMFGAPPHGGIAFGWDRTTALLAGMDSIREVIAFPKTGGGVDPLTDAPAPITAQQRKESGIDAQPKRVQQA
As to the kind of experiment: Assay for Asp RNA synthetase-1 from Mycobacterium tuberculosis. It is filed as functional. More on the design: scale not given: direction of the effect not stated beside the values. The conditions noted are these: 30 µM.

The target of experiment [2] is Shiga toxin 2 (Escherichia coli O157:H7) (UniProt P09385+P09386). The experiment can be described thus: E. coli 0.157:H7 Shiga Toxin SOP - stx2 screening assay. The experiment is classed as functional. More on the design: scale not given: direction of the effect not stated beside the values. The conditions noted are these: 30 µM.

Regarding `CC(C)(C)c1nc(CN2CCCC2CCc2ccccc2)no1` (configuration not stated), the Percent Effect was 2.52% in experiment [1] and 14.9% in experiment [2].

For `COCCN1C(=O)[C@]2(CC[C@@H]3CN(C(=O)NC4CCCC4)C[C@@H]32)N=C1C`, the Percent Effect is 0.379% in experiment [1] and -4.86% in experiment [2].

In the case of `Cn1nnc2c1CCN(CC1CC1)C2COCc1ccccc1` (configuration not stated), the Percent Effect in experiment [1] was found to be 1.84%; in experiment [2], 0.25%.

As for `Cc1ccc(CN(C)C(=O)CN2CCCC2Cn2cccn2)o1` (configuration not stated), the Percent Effect in experiment [1] is -1.15%; in experiment [2], -15.7%.

As for `COc1ncccc1CNc1cc(N2CCCC2CO)ncn1` (configuration not stated), the results for the Percent Effect in experiment [1] and in experiment [2] were -0.88% and -26.2%, respectively.

In the case of `CC(Cn1cncn1)NCc1nncn1C1CCCCC1` (configuration not stated), the Percent Effect was -4.88% in experiment [1] and 2.43% in experiment [2].

On to `CCc1cnc2c(c1NCc1cccc(OC)c1)c(=O)n(C)c(=O)n2C`, for which the Percent Effect in experiment [1] was -0.0729%; in experiment [2], -21.5%.

Take `CC(C)c1nc(C2CCCN(C(=O)CCn3ccnc3)C2)no1` (configuration not stated): the Percent Effect in experiment [1] is 5.96%; in experiment [2], 3.56%.

For `c1cnnc(N2CCCC(NCc3ccc(-n4ccnc4)cc3)C2)c1` (configuration not stated), the Percent Effect in experiment [1] was -2.02%; in experiment [2], 10.2%.

On to `Cc1ccc(S(=O)(=O)NC2CC2)cc1C`, for which the Percent Effect was -2.59% in experiment [1] and -0.587% in experiment [2].

`Cn1c(C2CC2)nc2c1CCN(CC(=O)Nc1nncs1)C2`: the Percent Effect in experiment [1] was 7.07%; in experiment [2] it was -9.76%.

Regarding `CC(NC(=O)CSCC(=O)Nc1ccccc1)c1ccccc1` (configuration not stated), the values for the Percent Effect in experiment [1] and in experiment [2] were 3.01% and 16.8%, respectively.

As to `Cc1[nH]ccc1C(=O)Nc1cccc(CN2CCC(O)CC2)c1`, the Percent Effect in experiment [1] was 0.958%; in experiment [2], -28.9%.

On to `Cc1ccccc1C(=O)NCc1ccc(N2CCNC(=O)C2)c(F)c1`, for which the Percent Effect was -0.569% in experiment [1] and 0.0326% in experiment [2].

As for `Cc1cc(C)nc(Nc2cccc(C3CCCN(C)C3)n2)n1` (configuration not stated), the Percent Effect in experiment [1] was -3.29%; in experiment [2] it was 1.38%.

For `Cc1nnc(NC(=O)CN2CCCC(Cn3cncn3)C2)s1` (configuration not stated), the Percent Effect was 2.66% in experiment [1] and -3.39% in experiment [2].

Consider `CN(CCNC(=O)NCc1ccncc1)C1CCCC1`, for which the values for the Percent Effect in experiment [1] and in experiment [2] were -2.09% and 8.07%, respectively.

For the compound `CC1CCN(Cn2nc(-c3ccc(F)cc3)oc2=O)CC1`, the Percent Effect in experiment [1] was -0.789%; in experiment [2] it was -14.8%.

On to `CC(=O)N1CCCC1c1csc(Nc2cnccn2)n1` (configuration not stated), for which the Percent Effect is 3.49% in experiment [1] and 29.9% in experiment [2].

Turning to `Cc1cccc(C(=O)N2CCCN(Cc3cnn(C)c3)CC2)n1`, the Percent Effect in experiment [1] was -3.08%; in experiment [2] it was -31.1%.

For `Cc1ccc2oc(C(=O)N3CCCC(c4noc(C)n4)C3)cc2n1` (configuration not stated), the Percent Effect in experiment [1] was -6.59%; in experiment [2], -27.4%.

For the compound `FC(F)(F)C1CCc2nnc(CNCc3ccsc3)n2C1` (configuration not stated), the Percent Effect in experiment [1] is -0.0705%; in experiment [2] it was 3.92%.

For the compound `Cc1nn(CC(C)C)c(N(C)C)c1CNCc1cccc2c1OCO2`, the Percent Effect worked out at 1.9% in experiment [1] and 20.6% in experiment [2].

For the compound `CCc1nc2n(n1)CC(NCC(=O)Nc1ccc(Cl)cn1)CC2` (configuration not stated), the Percent Effect was 0.314% in experiment [1] and 2.33% in experiment [2].

On to `Cc1ccc(CNC(=O)Nc2nnc(C)s2)cn1`, for which the figures for the Percent Effect in experiment [1] and in experiment [2] were 4.24% and -6.66%, respectively.

With `c1ccc(CN2CCCC(c3nccnc3-n3ccnc3)C2)cc1` (configuration not stated), the Percent Effect in experiment [1] is 2.31%; in experiment [2], -2.34%.

Take `O=C(NCc1ccc(-n2cncn2)nc1)c1ccoc1`: the Percent Effect in experiment [1] is 3.8%; in experiment [2] it was -9.83%.

`Cc1cn2c(n1)CCC(NC(=O)c1ccc(CS(C)(=O)=O)cc1)C2` (configuration not stated): the Percent Effect in experiment [1] is -0.233%; in experiment [2], -16.5%.

For `CCNC(=O)[C@@H]1C[C@H](NC(=O)Cc2ccsc2)CN1Cc1ccc(C)o1`, the figures for the Percent Effect in experiment [1] and in experiment [2] were -0.518% and 18.7%, respectively.

Take `CCNC(=O)[C@@H]1C[C@@H](NC(=O)Cc2ccncc2)CN1Cc1ccsc1`: the results for the Percent Effect in experiment [1] and in experiment [2] were -3.17% and -0.12%, respectively.

Take `c1ncn(CC2CN(Cc3csc(C4CCCC4)n3)CCO2)n1` (configuration not stated): the Percent Effect in experiment [1] is -2.81%; in experiment [2], 13.4%.

With `c1ccc(-c2nc(CN3CCc4c(ncn4C4CC4)C3)cs2)cc1`, the Percent Effect in experiment [1] is 4.49%; in experiment [2], -40.4%.

For `COc1cc2ncn(CC(=O)NCCCN(C)C)c(=O)c2cc1OC`, the Percent Effect was -2.9% in experiment [1] and -29.9% in experiment [2].

With `Cc1nsc(NC(=O)N2CCN(Cc3ccc(F)cc3)C(=O)C2)n1`, the Percent Effect was 2.26% in experiment [1] and -7.74% in experiment [2].

As to `O=C(c1cc[nH]n1)N1CCCC(c2cccc(-n3ccnc3)n2)C1` (configuration not stated), the Percent Effect in experiment [1] is -2.72%; in experiment [2], 9.34%.

For `CCc1nc(CN2CCCC(NCc3ccc(C(N)=O)cc3)C2)no1` (configuration not stated), the Percent Effect in experiment [1] is -2.68%; in experiment [2], -8.49%.

In the case of `Cc1nccn1-c1cc(CNC(=O)CCNC(=O)C2CCCC2)ccn1`, the Percent Effect in experiment [1] is -2.19%; in experiment [2] it was 1.23%.

Take `CN(Cc1ccco1)C[C@H]1OC[C@@H]2CCN(Cc3nccs3)C[C@@H]21`: the figures for the Percent Effect in experiment [1] and in experiment [2] were 4.31% and -45.7%, respectively.

Turning to `Cc1cc(N2CCC3(CCC(=O)N(CC4CC4)C3)CC2)nc(N)n1`, the Percent Effect is -0.719% in experiment [1] and 0.426% in experiment [2].

As to `CCn1c(C)nnc1CN(C)C1CCN(Cc2cnc(C)cn2)C1` (configuration not stated), the values for the Percent Effect in experiment [1] and in experiment [2] were 2.78% and -19%, respectively.

As to `CS(=O)(=O)N1CCc2nc(NC(=O)Nc3c(F)cccc3F)sc2C1`, the Percent Effect in experiment [1] was -4.11%; in experiment [2] it was 4.52%.

`N#Cc1ccc(OCCNc2cccc(C(=O)N3CCOCC3)c2)cc1`: the Percent Effect in experiment [1] is 1.46%; in experiment [2] it was -43.4%.

Turning to `Cc1ccccc1N1CCCN(C(=O)CCCS(N)(=O)=O)CC1`, the Percent Effect in experiment [1] is 6.58%; in experiment [2], -25.7%.

With `CC(C)CC1SCC(=O)Nc2c1cnn2C(C)C` (configuration not stated), the Percent Effect in experiment [1] was 3.17%; in experiment [2], -18.7%.

Consider `Cc1nnc(C(C)NCC2(c3c(F)cccc3F)CCCC2)o1` (configuration not stated), for which the figures for the Percent Effect in experiment [1] and in experiment [2] were -1.77% and 9.79%, respectively.

On to `CN(CCNC(=O)Nc1ccncc1)C1CCCCC1`, for which the Percent Effect in experiment [1] was 1.25%; in experiment [2], -5.92%.

On to `Cn1cc(C2COC3(CCN(C(=O)Cn4cccn4)CC3)C2)cn1` (configuration not stated), for which the Percent Effect in experiment [1] is 8.57%; in experiment [2] it was -7.73%.

With `Cc1ccc(=O)n(CC2(O)CCN(Cc3cc(C)c(O)c(C)c3)CC2)n1`, the Percent Effect in experiment [1] is -3.32%; in experiment [2] it was -78.5%.

In the case of `Cc1cnn(CC2CN(CCc3ccncc3)CCO2)c1` (configuration not stated), the Percent Effect in experiment [1] is 8.62%; in experiment [2], -2.69%.

Consider `CN1CCCN(C(=O)c2ccc3c(c2)nc(N2CCOCC2)n3C)CC1`, for which the Percent Effect was -3.09% in experiment [1] and -5.95% in experiment [2].

In the case of `Cc1nc(C)n(CC2CCCN2CC(=O)NCc2ccco2)n1` (configuration not stated), the Percent Effect is 4.57% in experiment [1] and -5.68% in experiment [2].
